Measured values from the supplement of paper PMC4237247.
Counter-ions that a name gives are not always drawn.

What follows are compounds tested on HeLa (assay: percent cells in S phase; higher = more S arrest). Details: 10 µM; 20 h.
Procedure: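 HTS of 79,827 drug-like compounds at 10 uM. HeLa cells in 384-well plates were treated for 20 h, fixed, stained with Vybrant DyeCycle Green and scanned on an Acumen eX3 cytometer to give per-well cell cycle profiles (% cells in each phase). The plate Z' was 0.51. Only hits are listed: G1 hits >4 SD and S hits >5 SD from the mean.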
With `CC(=O)C1=C(O)C(=O)N(CC(=O)O)C1c1ccccc1F` (configuration not stated) (hit class: S-phase inhibitor) the “percent cells in S phase” value was 20.4%. With `CC[C@@H](C(=O)[C@@H](C)[C@@H](O)[C@H](C)CCc1ccc(C)c(O)c1C(=O)O)[C@H]1O[C@](CC)([C@H]2CC[C@](O)(CC)[C@H](C)O2)C[C@@H]1C` [Lasalocid sodium salt] (hit class: G1-phase inhibitor) the “percent cells in S phase” value was 8.33%. `COc1[nH]c2ccccc2c1C=NO` (hit class: S-phase inhibitor) was tested, and the “percent cells in S phase” value was 19.8%. For `O=C1c2c(O)ccc(O)c2C(=O)c2c(NCCNCCO)ccc(NCCNCCO)c21` [Mitoxantrone dihydrochloride] (hit class: G1-phase inhibitor), the “percent cells in S phase” value was 6.2%. In the case of `O=C(COc1ccc(Cl)cc1)NC(Cc1c[nH]c2ccccc12)C(=O)O` (configuration not stated) (hit class: G1-phase inhibitor), the “percent cells in S phase” value is reported as 6.86%. For `Nc1ccn([C@H]2CC[C@@H](CO)O2)c(=O)n1` [Zalcitabine] (hit class: S-phase inhibitor), the “percent cells in S phase” value was 21.2%. With `c1ccc2c(c1)Nc1nc3ccccc3nc1O2` (hit class: G1-phase inhibitor) the “percent cells in S phase” value was 7.38%. With `Cc1cc([N+](=O)[O-])ccc1NCc1ccc(F)c(F)c1` (hit class: G1-phase inhibitor) the “percent cells in S phase” value was 9.44%. In the case of `Cc1ccc(-c2cc(-c3ccccc3Cl)[nH]n2)c(O)c1` (hit class: G1-phase inhibitor), the “percent cells in S phase” value is reported as 7.81%. `Cn1c(SCc2ccccc2)nc2ccccc2c1=O` (hit class: S-phase inhibitor) was tested, and the “percent cells in S phase” value was 20.6%. For `CCN(CC)Cc1c(O)ccc2c(=O)c(-c3ccccc3)coc12` (hit class: S-phase inhibitor), the “percent cells in S phase” value was 22.3%. With `COc1c(C)c2c(c(O)c1C/C=C(\C)CCC(=O)O)C(=O)OC2` [Mycophenolic acid] (hit class: S-phase inhibitor) the “percent cells in S phase” value was 27.7%. With `C[C@@H]1C[C@H]2[C@@H]3C[C@H](F)C4=CC(=O)C=C[C@]4(C)[C@@]3(Cl)[C@@H](O)C[C@]2(C)[C@H]1C(=O)COC(=O)C(C)(C)C` [Clocortolone pivalate] (hit class: S-phase inhibitor) the “percent cells in S phase” value was 23.2%. With `COc1ccc(C(=O)c2coc3ccc(OC)cc3c2=O)cc1` (hit class: G1-phase inhibitor) the “percent cells in S phase” value was 7.3%. With `Cc1cc(N2CCCCC2)c(F)cc1[N+](=O)[O-]` (hit class: S-phase inhibitor) the “percent cells in S phase” value was 29.5%. With `COc1ccc(CSc2nncn2N)cc1` (hit class: S-phase inhibitor) the “percent cells in S phase” value was 19.7%. `C[C@@H]1CCC[C@H](C)N1NC(=O)c1ccc(Cl)c(S(N)(=O)=O)c1` [Clopamide] (hit class: G1-phase inhibitor) was tested, and the “percent cells in S phase” value was 8.75%.
